{
  "source": "PubChem BioAssay (NCATS)",
  "key": {"[1]": {"experiment": "P-glycoprotein substrates identified in KB-3-1 adenocarcinoma cell line, qHTS therapeutic library screen (AID 1346986); also: nearly all actives have a fitted effect of over 60% in size;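 also: potency is for cytotoxicity meaning loss of cell viability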", "in_short": "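Compounds were tested in dose-response against KB-3-1 and KB-8-5-11 cells at 37 degree C for 72 h, and viability was measured by luminescence. AC50 values came from curve fitting with class-based activity calls.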"}, "[2]": {"experiment": "P-glycoprotein substrates identified in KB-8-5-11 adenocarcinoma cell line, qHTS therapeutic library screen (AID 1346987); also: nearly all actives have a fitted effect of over 65% in size; as to activity change, negative = cytotoxicity: series mostly up to about 44 µM", "in_short": "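P-gp-mediated resistance screen: KB-8-5-11 cells treated 72 h with compounds in dose-response. CellTiter-Glo viability.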"}},
  "note": "Records with an inconclusive call do not appear. Entries that show only a call come without a potency. Unmarked numbers belong to inactive results. Active and inactive are the calls of the source. Calls follow the shape of the dose curve; as a rule, active = well fitted curve in the direction sought with a large enough effect; inconclusive = small, poorly fitted or top-dose-only effect, or another doubt; inactive = no such curve, though single readings can be large; an effect the other way counts as inactive or inconclusive. Potency is read from the fitted curve at half-maximal effect.",
  "data": [
    {"smiles": "OC[C@H]1O[C@@H](Oc2ccccc2)[C@H](O)[C@@H](O)[C@@H]1O", "values": [
      {"measurement": "Potency", "setting": "[1]", "value": "inactive"},
      {"measurement": "Potency", "setting": "[2]", "value": "inactive"}
    ]},
    {"smiles": "C=CC1C(OC2OC(CO)C(O)C(O)C2O)OC=C(C(=O)OC)C1CC(=O)OCC1C(C)C(O)CC1C(CO)COC(=O)CC1C(C(=O)O)=COC(OC2OC(CO)C(O)C(O)C2O)/C1=C\\C", "note": "(configuration not stated)", "values": [
      {"measurement": "outcome", "setting": "[1]", "value": "inactive [at 9.29 µM]"},
      {"measurement": "activity change, negative = cytotoxicity", "setting": "[2]", "value": "-0.744% [at 9.29 µM]"}
    ]},
    {"smiles": "CC(C)=CCC/C(C)=C/CO[C@@H]1O[C@H](CO)[C@@H](OC(=O)/C=C/c2ccc(O)cc2)[C@H](O[C@@H]2O[C@@H](C)[C@H](O)[C@@H](O)[C@H]2O)[C@H]1O", "values": [
      {"measurement": "Potency", "setting": "[1]", "value": "inactive"},
      {"measurement": "Potency", "setting": "[2]", "value": "inactive"}
    ]},
    {"smiles": "Nc1ncnc2c1ncn2CCNCCCCCO", "values": [
      {"measurement": "Potency", "setting": "[1]", "value": "inactive"},
      {"measurement": "Potency", "setting": "[2]", "value": "inactive"}
    ]},
    {"smiles": "CCNC(=O)Nc1ccc(-c2nc3c(c(N4CCOC[C@@H]4C)n2)CCN(c2ncccn2)C3)cc1", "values": [
      {"measurement": "Potency", "setting": "[1]", "value": "58 nM (active)"},
      {"measurement": "Potency", "setting": "[2]", "value": "259 nM (active)"}
    ]},
    {"smiles": "[N-]=[N+]=N[C@]1(CO)O[C@@H](n2ccc(=O)[nH]c2=O)[C@@H](O)[C@@H]1O", "values": [
      {"measurement": "Potency", "setting": "[1]", "value": "inactive"},
      {"measurement": "Potency", "setting": "[2]", "value": "inactive"}
    ]},
    {"smiles": "COc1ccc(CN2C(=O)C(=O)c3cc(S(=O)(=O)N4CCC[C@H]4COc4cccnc4)ccc32)cc1", "values": [
      {"measurement": "Potency", "setting": "[1]", "value": "inactive"},
      {"measurement": "Potency", "setting": "[2]", "value": "inactive"}
    ]},
    {"smiles": "CC1=CC(=O)CC(C)(C)[C@H]1/C=C/C(CO)O[C@@H]1O[C@H](CO)[C@@H](O)[C@H](O)[C@H]1O", "note": "(some centres not stated)", "values": [
      {"measurement": "Potency", "setting": "[1]", "value": "inactive"},
      {"measurement": "Potency", "setting": "[2]", "value": "inactive"}
    ]},
    {"smiles": "CC1(C)CC2C=C(C(=O)O)C3COC(=O)C(O)(CO)C23C1", "note": "(configuration not stated)", "values": [
      {"measurement": "Potency", "setting": "[1]", "value": "inactive"},
      {"measurement": "Potency", "setting": "[2]", "value": "inactive"}
    ]},
    {"smiles": "CCCOC(c1cc2nccc(C(=O)O)c2[nH]1)c1ccccc1Cl", "note": "(configuration not stated)", "values": [
      {"measurement": "Potency", "setting": "[1]", "value": "inactive"},
      {"measurement": "Potency", "setting": "[2]", "value": "inactive"}
    ]},
    {"smiles": "COC(=O)C1=CO[C@@H](O[C@@H]2O[C@H](CO[C@@H]3O[C@H](COC(=O)/C=C/c4cc(OC)c(O)c(OC)c4)[C@@H](O)[C@H](O)[C@H]3O)[C@@H](O)[C@H](O)[C@H]2O)[C@@H]2C(CO)=CC[C@H]12", "values": [
      {"measurement": "Potency", "setting": "[1]", "value": "inactive"},
      {"measurement": "Potency", "setting": "[2]", "value": "inactive"}
    ]},
    {"smiles": "CC1(c2nc3c(C(N)=O)cccc3[nH]2)CCCN1", "note": "(configuration not stated)", "values": [
      {"measurement": "Potency", "setting": "[1]", "value": "inactive"},
      {"measurement": "Potency", "setting": "[2]", "value": "inactive"}
    ]},
    {"smiles": "C[C@H](N)C(=O)N[C@@H](Cc1ccc(O)cc1)C(=O)N1CCC[C@H]1C(=O)NCC(=O)N[C@@H](CCCCN)C(=O)N[C@@H](Cc1ccccc1)C(N)=O", "values": [
      {"measurement": "outcome", "setting": "[1]", "value": "inactive [at 9.29 µM]"},
      {"measurement": "outcome", "setting": "[2]", "value": "inactive [at 9.29 µM]"}
    ]},
    {"smiles": "CCCOc1ccc(-c2nc(OC)c3ccccc3n2)cc1", "values": [
      {"measurement": "Potency", "setting": "[1]", "value": "inactive"},
      {"measurement": "Potency", "setting": "[2]", "value": "inactive"}
    ]},
    {"smiles": "Cc1ccc(Cc2c(C)nc3nc(SCC(=O)NCCN4CCNCC4)nn3c2C)cc1", "values": [
      {"measurement": "Potency", "setting": "[1]", "value": "inactive"},
      {"measurement": "Potency", "setting": "[2]", "value": "inactive"}
    ]},
    {"smiles": "C[C@@H]1O[C@@H](O[C@H]2[C@H](O)[C@@H](O[C@@H]3O[C@H](CO)[C@@H](O)[C@H](O[C@@H]4O[C@H](CO)[C@@H](O)[C@H](O)[C@H]4O)[C@H]3O)[C@H](O[C@H]3CC[C@@]4(C)C(=CC[C@@H]5C4CC[C@@]4(C)C5C[C@@H]5OC6(CC[C@@](C)(CO[C@@H]7O[C@H](CO)[C@@H](O)[C@H](O)[C@H]7O)O6)[C@@H](C)[C@@H]54)C3)O[C@@H]2CO)[C@H](O)[C@H](O)[C@H]1OC1OC(CO)C(O)C(O)C1O", "note": "(some centres not stated)", "values": [
      {"measurement": "outcome", "setting": "[1]", "value": "inactive [at 9.29 µM]"},
      {"measurement": "outcome", "setting": "[2]", "value": "inactive [at 9.29 µM]"}
    ]},
    {"smiles": "O=C1OCc2cc3cccc(O[C@@H]4O[C@H](CO)[C@@H](O)[C@H](O)[C@H]4O)c3c(O)c21", "values": [
      {"measurement": "Potency", "setting": "[1]", "value": "inactive"},
      {"measurement": "Potency", "setting": "[2]", "value": "inactive"}
    ]},
    {"smiles": "O=C(O)[C@@H]1C[C@H]2C[C@@H](CCc3nn[nH]n3)CC[C@H]2CN1", "values": [
      {"measurement": "Potency", "setting": "[1]", "value": "inactive"},
      {"measurement": "Potency", "setting": "[2]", "value": "inactive"}
    ]},
    {"smiles": "C[C@@H]1N[C@H]2N(C1=O)c1ccccc1[C@@]2(O)C[C@@H]1C(=O)N[C@@H](C)c2nc3ccccc3c(=O)n21", "values": [
      {"measurement": "Potency", "setting": "[1]", "value": "inactive"},
      {"measurement": "Potency", "setting": "[2]", "value": "inactive"}
    ]},
    {"smiles": "CC(C)CC1NC(=O)C(C)NC(=O)C(CC(C)C)OC(=O)CCCNC1=O", "note": "(configuration not stated)", "values": [
      {"measurement": "Potency", "setting": "[1]", "value": "inactive"},
      {"measurement": "Potency", "setting": "[2]", "value": "inactive"}
    ]},
    {"smiles": "CC1CCC23COC(=O)C2=CC(O)CC3C1(C)CCC1=CC(O)OC1=O", "note": "(configuration not stated)", "values": [
      {"measurement": "Potency", "setting": "[1]", "value": "inactive"},
      {"measurement": "Potency", "setting": "[2]", "value": "inactive"}
    ]},
    {"smiles": "CCc1c(-c2ccccc2)c(-c2ccccc2)nn1-c1ccccc1-c1cccc(OCC(=O)O)c1", "values": [
      {"measurement": "Potency", "setting": "[1]", "value": "inactive"},
      {"measurement": "Potency", "setting": "[2]", "value": "inactive"}
    ]},
    {"smiles": "CC(=O)OC1CC2C3(C)CCC(OC(=O)CC(=O)O)C(C)(C)C3CCC2(C)C2(C)CCC(C3(C)CCC(=O)O3)C12", "note": "(configuration not stated)", "values": [
      {"measurement": "Potency", "setting": "[1]", "value": "inactive"},
      {"measurement": "Potency", "setting": "[2]", "value": "inactive"}
    ]},
    {"smiles": "CC1=C(C)C(=O)OC(C(C)C2CCC3C4C5OC5C5(O)CC(OC6OC(CO)C(OC7OC(C)C(O)C(O)C7O)C(O)C6O)CC(O)C5(C)C4CCC23C)C1", "note": "(configuration not stated)", "values": [
      {"measurement": "Potency", "setting": "[1]", "value": "inactive"},
      {"measurement": "Potency", "setting": "[2]", "value": "inactive"}
    ]},
    {"smiles": "CC(=O)OC[C@H]1O[C@H](O[C@]2(CO)O[C@H](CO)[C@@H](OC(=O)/C=C/c3ccccc3)[C@@H]2O)[C@H](O)[C@@H](O)[C@@H]1O", "values": [
      {"measurement": "Potency", "setting": "[1]", "value": "inactive"},
      {"measurement": "Potency", "setting": "[2]", "value": "inactive"}
    ]},
    {"smiles": "CC(=O)c1ccc2c(c1)C(O)C(C(C)(C)O)O2", "note": "(configuration not stated)", "values": [
      {"measurement": "Potency", "setting": "[1]", "value": "inactive"},
      {"measurement": "Potency", "setting": "[2]", "value": "inactive"}
    ]}
  ]
}
